# From PubChem BioAssay AID651828 (ICCB-Longwood Screening Facility, Harvard Medical School, 2012)
# Hit rate of the full screen: of about 20,000 compounds, about 25 (0.1%) were called active. The sample as a whole holds a higher share of actives than the screen did. Unmarked numbers belong to inactive results. Cut-off read from the data, not from the text of the source: active = % bound below about 75%; inactive = the rest.
# Target: Nucleoprotein (Rift valley fever virus (strain ZH-548 M12)) (UniProt P21700)
# Sequence (P21700 whole entry, looked up): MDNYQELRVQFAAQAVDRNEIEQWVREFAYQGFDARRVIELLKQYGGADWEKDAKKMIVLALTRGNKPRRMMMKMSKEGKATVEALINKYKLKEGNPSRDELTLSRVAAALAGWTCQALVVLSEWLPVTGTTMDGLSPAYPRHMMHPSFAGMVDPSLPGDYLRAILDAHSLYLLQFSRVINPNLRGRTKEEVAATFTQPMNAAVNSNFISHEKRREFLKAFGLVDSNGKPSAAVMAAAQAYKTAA
# Assay: inhibitors of RVFV nucleoprotein–RNA binding, primary screen, biochemical, fluorescence polarization (AID 651828)
# Conditions: RVFV N-RNA binding, hits give low values, concentration not given here
row,Compound,% bound
1,CCN(CC)C(=O)/C=C/c1cccc2ccccc12,101%
2,O=c1[nH]c(O)c(C=Nc2ccccc2)c(=O)[nH]1,101%
3,CC(C)CCn1c(CO)cnc1S(=O)(=O)C(C)C,86.9%
4,CN(C)S(=O)(=O)c1ccc(C(=O)Nc2nnc(C3CC3)o2)cc1,107%
5,COC(=O)C1CC2=CC(=O)CCC2(C)C2C(O)CC3(C)C(CCC34CCC(=O)O4)C12 (stereo not given),103%
6,CCOC(=O)N1CCN(C(=S)Nc2ccc(Oc3ccccc3)cc2)CC1,92.1%
7,CCc1ccc2[nH]c(=O)c(Cc3ccccc3)c(O)c2c1,98.2%
8,COC(=O)Nc1ccc(S(=O)(=O)Nc2cc(OC)nc(OC)n2)cc1,95.6%
9,Nn1c(Cc2ccccc2)nnc1SCC(=O)Nc1ccccc1F,91.9%
10,C/C(=N\N1CCN(C)CC1)C1=C(O)c2ccccc2C1=O,97.6%
11,COc1ccc(N2CC(NC(=O)NCC3CCCO3)CC2=O)cc1OC (stereo not given),110%
12,Nc1cc(-c2ccccc2)[nH]n1,94.5%
13,COc1cc(CN2CCN3CCCC3C2C2CCCCC2)cc(OC)c1 (stereo not given),107%
14,Cc1nc(NNC(=O)c2ccccc2)cc(-c2ccccc2)n1,91.7%
15,O=C(Nc1ccc2c(c1)OCC1CCCN21)C1=Cc2ccccc2OC1 (stereo not given),96.2%
16,COc1ccc(OCC(=O)Nc2ccc(CN3CCOCC3)cc2)cc1,87.6%
17,FC(F)(F)COc1ccc(-c2n[nH]c(=S)o2)cn1,92.8%
18,CC12CN3CC(C)(CN(C1)C31C(=O)Nc3ccccc31)C2O (stereo not given),103%
19,Cc1cc(=O)[nH]c(Nc2ccc(O)cc2)n1,96.9%
20,CC(C)(C)c1ccc(CSc2nc3c(c(=O)[nH]2)CCC3)cc1,91%
21,CS(=O)(=O)c1ccccc1C(=O)Nc1ccc2sccc2c1,96%
22,C=CCN(CC=C)C(=O)c1ccc(N2C(=O)CCC2=O)cc1,95.1%
23,COc1ccc(Cl)cc1NC(=S)N1CCCCC1CO (stereo not given),94.6%
24,Nc1nc2nc(-c3ccccc3)cc(-c3ccccc3)n2n1,92%
25,Cc1cc(Oc2cc(C#N)c(C#N)cc2N2CCOCC2)cc(C)c1Cl,95.2%
